Most compounds without a hit are left out; they make up all but 4.5% or so of the library.
Rtt109 Vps75: blocks Candida albicans Rtt109/Vps75 acetyltransferase activity | 330,000 tested, 0.16% active | Q5AAJ8 | inhibition, % at 34.9 µM | purified Rtt109/Vps75, ThioGlo CoA-SH fluorescence, 4 h | AID 540336;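 active means inhibition of at least 50% in every replicate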
Target sequence (Q5AAJ8 whole entry, looked up): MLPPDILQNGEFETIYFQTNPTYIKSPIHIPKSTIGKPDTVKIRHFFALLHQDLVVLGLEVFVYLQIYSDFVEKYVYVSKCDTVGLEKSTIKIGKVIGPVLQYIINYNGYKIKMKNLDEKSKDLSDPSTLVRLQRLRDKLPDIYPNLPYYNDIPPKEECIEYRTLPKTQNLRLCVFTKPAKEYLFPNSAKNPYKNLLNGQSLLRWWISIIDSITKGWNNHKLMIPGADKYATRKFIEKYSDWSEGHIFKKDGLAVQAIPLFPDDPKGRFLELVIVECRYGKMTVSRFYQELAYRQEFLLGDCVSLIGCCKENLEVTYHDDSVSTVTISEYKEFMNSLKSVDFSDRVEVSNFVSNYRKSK
HDAC3 inh: inhibitors of human histone deacetylase 3. recombinant HDAC3, fluorogenic peptide/trypsin coupled, fluorescence. O15379. AID 2718. inhibition, % at 8.3 µM. 320,000 tested, 0.15% active; in the data active means inhibition above about 26%, passing the limit was not always enough
Rce1 inhib: yeast Ras-converting enzyme inhibition; Q03530; yeast membranes, quenched prenylated peptide cleavage fluorescence; calls only; 290,000 tested, 0.27% active; AID 2563;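 active means fall in fluorescence gain of 50% or more versus controls, with final raw signal at or below 3038400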;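 further: plate controls were neutral control wells for no effect and wells lacking membranes for full effect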
Target sequence (Q03530 whole entry, looked up): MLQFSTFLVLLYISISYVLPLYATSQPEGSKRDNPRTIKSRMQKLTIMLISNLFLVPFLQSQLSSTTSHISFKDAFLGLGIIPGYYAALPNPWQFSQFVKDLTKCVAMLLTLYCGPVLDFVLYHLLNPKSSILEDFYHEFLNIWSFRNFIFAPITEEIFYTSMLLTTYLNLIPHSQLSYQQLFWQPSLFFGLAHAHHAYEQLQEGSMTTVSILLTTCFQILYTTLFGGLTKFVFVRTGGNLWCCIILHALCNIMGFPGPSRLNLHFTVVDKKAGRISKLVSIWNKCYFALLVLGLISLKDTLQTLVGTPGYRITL
ALR H2O2 inh: inhibitors of human sulfhydryl oxidase ALR; P55789; purified ALR, DTT oxidation, H2O2 HRP-luminol luminescence; inhibition, % (concentration not given with the values); 290,000 tested, 3.8% active;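 active means mean replicate inhibition above about 79%, with every replicate also reaching it, limit read from the data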
GRK2 aptamer HTS: blocks RNA aptamer binding to human GRK2; P25098; bead flow cytometry, FAM-aptamer displacement from GRK2; inhibition of aptamer binding, % at 10 µM; 330,000 tested, 0.59% active; AID 488847;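 active means inhibition of aptamer binding above 40%, roughly 3 SD of noise, on plates passing a quality check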;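 further: median bead fluorescence of bound FAM aptamer so fluorescent compounds give negative values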
Efflux pump mplx: blocks antifungal efflux pumps in multiplex yeast assay | AID 485275 | inhibition, % at 10 µM | 330,000 tested, 0.44% active | S. cerevisiae Candida pump triplex, Nile Red efflux;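 active means plate passing quality check with inhibition over a set limit, or well fluorescence over plate mean plus 4 SD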;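 further: Nile Red retained in pooled yeast measured as flow cytometry median fluorescence; 0% = buffer negative control and 100% = Enniatin B positive control; higher means more Nile Red kept so more efflux inhibition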
GRK2 inh confirm: confirmation of human GRK2 inhibitors displacing RNA aptamer. shares compounds with GRK2 aptamer HTS. bead-bound GRK2, FAM-aptamer displacement, flow cytometry. aptamer displacement, % at 10 µM. 2,000 tested, 4% active. AID 504451;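 active means aptamer displacement above 40%, near three times the noise of non-fluorescent compounds, on plates passing quality checks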;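 further: negative values mostly reflect intrinsic compound fluorescence rather than true enhancement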
Aptamer quench: quenches fluorescent RNA aptamer, GRK2 hit artifact; shares compounds with GRK2 aptamer HTS; Fluorescent RNA aptamer beads, quenching, flow cytometry; hits give high values; fluorescence change (kMESF span), kMESF (concentration not given with the values); 110 tested, under 10 active; AID 504521;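 active means compounds whose bead fluorescence drops by more than 37 kMESF across the dose range, marking them as dye quenchers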
Aptamer quench SP: quenches fluorescent RNA aptamer, GRK2 hit artifact; shares compounds with GRK2 aptamer HTS; Carboxyfluorescein RNA aptamer on beads, flow cytometry quenching; hits give low values; fluorescence response (% of DMSO), % at 10 µM; 2,000 tested, under 10 active; AID 504580;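 active means compounds that quench the bead-bound fluorescent RNA probe, cutting fluorescence to under half of the solvent control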;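 further: counterscreen run without GRK2 so only probe quenching by compound is measured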
Starred values were filed as active, the others as inactive.

Screening COc1cccc(C(=O)Nc2cccc(-c3ccc(N4CCOCC4)nn3)c2)c1OC returned HDAC3 inh -4, Rce1 inhib inactive, ALR H2O2 inh -9, GRK2 aptamer HTS 0, Efflux pump mplx 0, GRK2 inh confirm 0 and Aptamer quench SP 104.
Screening CCN(CC)c1ccc(C(=O)N/N=C(\C)c2cccnc2)cc1 returned Rtt109 Vps75 10, HDAC3 inh 5, Rce1 inhib inactive, ALR H2O2 inh 25, GRK2 aptamer HTS 1 and Efflux pump mplx 0.
COC(=O)c1ccc(CSc2nc3ccccc3s2)o1 was read as Rtt109 Vps75 0, HDAC3 inh inconclusive, Rce1 inhib inactive, ALR H2O2 inh 2, GRK2 aptamer HTS 0 and Efflux pump mplx 0.
For Cc1coc2c(C)c3oc(=O)c(CCC(=O)NCCCN4CCOCC4)c(C)c3cc12 the results were Rtt109 Vps75 -4, HDAC3 inh -5, Rce1 inhib inactive, GRK2 aptamer HTS 0, Efflux pump mplx 0, GRK2 inh confirm -1 and Aptamer quench SP 97.
Screening Cc1cccc(NS(=O)(=O)c2ccc(C)c(C(=O)NCc3ccncc3)c2)c1 returned Rtt109 Vps75 1, Rce1 inhib inactive, GRK2 aptamer HTS 0 and Efflux pump mplx 0.
For O=C(NCc1cccc(Cl)c1)C1CCC(=O)N(CCN2CCOCC2)C1 (centres undefined) the results were Rtt109 Vps75 -2, HDAC3 inh -4, Rce1 inhib inactive, ALR H2O2 inh -4, GRK2 aptamer HTS 0 and Efflux pump mplx 0.
For CN(C)S(=O)(=O)c1ccc(Cl)c(NC(=O)COC(=O)c2ccc3c(c2)NC(=O)CS3)c1 the results were Rtt109 Vps75 0, Rce1 inhib inactive, GRK2 aptamer HTS 0 and Efflux pump mplx 0.
CCOc1ccc(CCNC(=O)CS(=O)(=O)Cc2nc(-c3ccc(OC)cc3)oc2C)cc1 was read as Rtt109 Vps75 21, HDAC3 inh 2, Rce1 inhib inactive, ALR H2O2 inh 72, GRK2 aptamer HTS 0 and Efflux pump mplx 0.
`CC(C)OCCCNC(=O)NC(=O)c1ccc(Cl)cc1` gave Rtt109 Vps75 -4, HDAC3 inh -6, Rce1 inhib inactive, ALR H2O2 inh -1, GRK2 aptamer HTS 0 and Efflux pump mplx 0.
For CC(C)(C)n1nc2c(c1NC(=O)C1CC(=O)N(c3ccc(Cl)cc3)C1)CS(=O)(=O)C2 (centres undefined) the results were Rtt109 Vps75 1, HDAC3 inh -2, Rce1 inhib inactive, ALR H2O2 inh -11, GRK2 aptamer HTS 2 and Efflux pump mplx 0.
O=C1OC(c2ccccc2)(c2ccc3cc(O)ccc3c2)c2ccccc21 (centres undefined) was read as Rtt109 Vps75 -1.
CCN(CC)c1ccc(/C=N\NC(=O)c2cccc3cc[nH]c23)cc1 was read as Rtt109 Vps75 0, HDAC3 inh 4, Rce1 inhib inactive, ALR H2O2 inh 2, GRK2 aptamer HTS 0 and Efflux pump mplx 0.
For Cc1c(N2C(=O)c3ccc4c5c(ccc(c35)C2=O)CC4)c(=O)n(-c2ccccc2)n1C the results were Rtt109 Vps75 1, HDAC3 inh 7, Rce1 inhib inactive, ALR H2O2 inh -20, GRK2 aptamer HTS 46*, Efflux pump mplx 0, GRK2 inh confirm 32 and Aptamer quench SP 89.
For Cc1cc(C)n2cc(CSc3nnnn3-c3ccccc3C)nc2n1 the results were Rtt109 Vps75 9, HDAC3 inh -9, Rce1 inhib inactive, ALR H2O2 inh 8, GRK2 aptamer HTS 0 and Efflux pump mplx 0.
For CNC(=O)c1[nH]cnc1C(=O)Nc1cccc(Cl)c1 the results were Rtt109 Vps75 -5, HDAC3 inh 1, ALR H2O2 inh -11, GRK2 aptamer HTS 91*, Efflux pump mplx 0, GRK2 inh confirm 93*, Aptamer quench 4 and Aptamer quench SP 98.
CCOc1cc(N2CCOCC2)c(OCC)cc1NC(=O)c1cc(S(=O)(=O)N2CCOCC2)ccc1Cl was read as Rtt109 Vps75 -3, GRK2 inh confirm 1 and Aptamer quench SP 98.
`CSCCC1NC(=O)N(CC(=O)N2CCc3ccccc3C2)C1=O` (centres undefined) gave Rtt109 Vps75 3, HDAC3 inh 6, GRK2 aptamer HTS 4 and Efflux pump mplx 0.
Screening Nc1c(-c2ccc(Cl)cc2)cnn1-c1cccc([N+](=O)[O-])c1 returned HDAC3 inh 0, Rce1 inhib inactive, ALR H2O2 inh -9, GRK2 aptamer HTS 0 and Efflux pump mplx 0.
For CC1(C)Cc2c(c(=S)nc(-c3ccccc3)n2Cc2cccnc2)CO1 the results were Rtt109 Vps75 -9, HDAC3 inh 2, Rce1 inhib inactive, GRK2 aptamer HTS 2 and Efflux pump mplx 0.
For CCN1C(=O)[C@H]2[C@H]3CN=C(SC)N3[C@@](C)(C(=O)OC)[C@H]2C1=O the results were Rtt109 Vps75 -2.
For COc1cc(C(C)=O)ccc1OCC(=O)OCCCOC(=O)COc1ccc(C(C)=O)cc1OC the results were Rtt109 Vps75 -3, HDAC3 inh 0, Rce1 inhib inactive, ALR H2O2 inh -4, GRK2 aptamer HTS 7 and Efflux pump mplx 0.
COC(=O)C(C)Oc1ccc(Oc2nc(Cl)ccc2Cl)cc1 (centres undefined) was read as Rtt109 Vps75 0, HDAC3 inh 4, Rce1 inhib inactive, ALR H2O2 inh -1, GRK2 aptamer HTS 1 and Efflux pump mplx 0.
`CCOC(=O)C(C)N1C(=O)S/C(=C\c2ccc(-c3ccccc3C(=O)O)o2)C1=O` (centres undefined) gave Rtt109 Vps75 0, HDAC3 inh 1, Rce1 inhib inactive, ALR H2O2 inh 1, GRK2 aptamer HTS 84*, Efflux pump mplx 0, GRK2 inh confirm 71*, Aptamer quench -278 and Aptamer quench SP 103.
For CC(C)(CNC(=O)c1ccc(NS(=O)(=O)c2ccc(F)c(F)c2)cc1)N1CCOCC1 the results were Rtt109 Vps75 -6, HDAC3 inh 4, Rce1 inhib inactive, ALR H2O2 inh -4, GRK2 aptamer HTS 2 and Efflux pump mplx 0.
For CC1CCN(C(=O)c2[nH]cnc2C(=O)Nc2cccc(Cl)c2)CC1 the results were Rtt109 Vps75 -1, HDAC3 inh 0, ALR H2O2 inh 2, GRK2 aptamer HTS 0, Efflux pump mplx 0, GRK2 inh confirm -4, Aptamer quench -12 and Aptamer quench SP 103.
O=C(CCCN1C(=O)NC2(CCCC2)C1=O)NCc1ccccc1 was read as Rtt109 Vps75 2, HDAC3 inh -1, ALR H2O2 inh 0, GRK2 aptamer HTS 0 and Efflux pump mplx 0.
